# Bioassay records from PubChem.
# Shown are actives, neighbours in structure and some others; about 9.4% of the full set was active somewhere.
# Pf growth 96h: Primary qHTS for delayed death inhibitors of the malarial parasite plastid, 96 hour incubation; P. falciparum luciferase reporter growth, 96 h; Potency, µM (series often up to 28.7 µM), without a hit: at the highest dose activity change, negative = inhibition, usual class: inhibitors; actives 6.9% (n = 320,000); note: % is set by controls: 0 for no effect and ±100 for the full control effect
#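 Infected RBCs, 2% Hct / 0.05% parasitemia final; luciferase-reporter P. falciparum; cpd 96 h, 37 C, 5% CO2; luciferase detection reagent; luminescence.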
# Pf growth 48h: Primary qHTS for delayed death inhibitors of the malarial parasite plastid, 48 hour incubation. P. falciparum luciferase growth in erythrocytes, 48 h. Potency, µM (highest dose often 28.7 µM), without a hit: at the highest dose activity change, negative = inhibition, hits mostly inhibitors. actives 5.9% (n = 310,000). AID 504832, 2011; note: % is set by controls: 0 for no effect and ±100 for the full control effect
#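 Read-out is firefly luciferase luminescence from an integrated reporter in P. falciparum, so falling signal marks reduced parasite growth. Infected erythrocytes were at 2% hematocrit and 0.1% parasitemia (final) in Albumax-supplemented RPMI 1640.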
# AMA1-RON2 inh: qHTS for Inhibitors of AMA1-RON; Towards Development of Antimalarial Drug Lead: Primary Screen; AlphaScreen AMA1-biotinylated RON2 peptide binding; Potency, µM (top dose mostly 58.2 µM), for inactives: at the top dose activity change, negative = inhibition, actives largely listed as inhibitors; actives 0.2% (n = 360,000);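 note: 0% = vehicle wells and -100% = peptide control; nearly all actives have a fitted effect of over 45% in size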
#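 AMA1 (3D7) with his tag at 25 nM final met compounds first, then biotinylated RON2 peptide at 25 nM; detection used donor plus acceptor beads, 10 µg/mL apiece, read by AlphaScreen after 30 min at room temperature.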
# SARS PLpro yeast: qHTS of Yeast-based Assay for SARS-CoV PLP; Potency, µM (series often up to 32.9 µM), for inactives: top-dose activity, positive = growth rescue, actives largely listed as activators; actives 0.19% (n = 330,000); S. cerevisiae expressing SARS-CoV PLpro, growth rescue; AID 485353, 2010; calls by dose curve; note: 0% is about no effect; nearly all actives have a fitted effect of over 55% in size
# The depositor's hits bear a star; ? = inconclusive; . = no result given; [ ] = remark or other dose. Unless noted, calls come from the whole dose curve; as a rule, active = well fitted curve in the direction sought with a large enough effect; inconclusive = small, poorly fitted or top-dose-only effect, or another doubt; inactive = no such curve, though single readings can be large; an effect the other way counts as inactive or inconclusive. Potency is the fitted concentration of half-maximal effect.
SMILES,Pf growth 96h,Pf growth 48h,AMA1-RON2 inh,SARS PLpro yeast
C=CCNC(=O)c1cn(CC)c2cc(N3CCN(C(=O)c4ccco4)CC3)c(F)cc2c1=O,?,7.4µM*,4%,-6%
Cc1ccc2nc(-c3ccccc3)cc(C(=O)NCCCn3ccnc3)c2c1,?,13µM*,-4%,-4%
Cc1ccc(-c2nn3c(C)nnc3c3ccccc23)cc1S(=O)(=O)NC(C)c1ccccc1 (configuration not stated),7.4µM*,?,-20%,-5%
Cc1cc(Sc2nc(NC(C)(C)C)nc(N3CCOCC3)n2)nc(Cl)n1,?,6%,9%,-17%
CCN(C1CCS(=O)(=O)C1)S(=O)(=O)c1cccs1 (configuration not stated),7%,-5%,3%,4%
O=C(NCc1ccccc1)C(=O)Nc1nc(C23CC4CC(CC(C4)C2)C3)cs1,-29%,?,8%,3%
CCOC(=O)c1c[nH]c2c(Cl)c(Cl)ccc2c1=O,-34%,-1%,1%,16%
COc1cc(OC)c(NC(=O)C(=O)CC(=O)c2ccc(C)cc2C)cc1Cl,3.3µM*,?,9%,8%
CCOC(=O)c1c(C)nc2sc3c(=O)n(-c4ccc(C(C)=O)cc4)nnc3c2c1-c1ccc(Cl)cc1,6%,0%,-5%,4%
OC(CNCc1ccc(Cl)cc1)(c1ccccc1)c1ccc(F)cc1 (configuration not stated),?,13µM*,-7%,0%
Cc1ccc(S(=O)(=O)Cn2nnnc2C(c2ccccc2)N2CCN(c3ncccn3)CC2)cc1 (configuration not stated),73%,9.3µM*,-26%,-12%
COc1ccccc1N1CCN(C(=O)CCC(=O)Nc2nnc(C(C)C)s2)CC1,12µM*,-5%,-11%,-4%
O=C(CSc1nc(NS(=O)(=O)c2ccccc2)cc(=O)[nH]1)Nc1ccc(F)cc1,1.9µM*,-20%,-17%,0%
O=C(NCc1ccccc1)C(c1ccccc1F)N(C(=O)c1csnn1)C1CCCC1 (configuration not stated),?,-10%,-7%,-1%
O=C1CC(c2ccccc2)CC(O)=C1C=NCc1ccco1 (configuration not stated),12%,-10%,-5%,-6%
O=C(O)CCC(=O)Nc1sc2c(c1C(=O)Nc1ccccc1)CCCCC2,2.3µM*,10%,29%,2%
COc1ccc(NS(=O)(=O)c2cc(OCC(N)=O)c(C)cc2Cl)cc1,2.1µM*,10µM*,-1%[2.32 µM],-1%
O=C(COc1ccccc1F)OCC(=O)c1ccc([N+](=O)[O-])cc1,.,.,1%,3%
COc1ccc(/C=C(\C#N)C(=O)OCC(=O)NCc2ccccc2Cl)cc1,17%,?,-4%,1%
C=CCOc1cccc(C2/C(=C(/O)c3ccccc3)C(=O)C(=O)N2CCN2CCOCC2)c1 (configuration not stated),28%,-2%,10%,2%
Cc1ccc(CNC(=O)C2CCC(=O)N(Cc3cccc(C(F)(F)F)c3)C2)o1 (configuration not stated),.,.,-7%,.
c1ccc(-c2nc(NCc3ccco3)c3ccccc3n2)nc1,2.9µM*,2.6µM*,-19%,-17%
CCCCCCN(C(=O)CCCCCN1C(=O)NC(c2ccc(-c3ccccc3)cc2)C(C(=O)OCc2ccccc2)=C1C)C(C(=O)NCCCC)c1ccccn1 (configuration not stated),2.3µM*,2.9µM*,.,0%
COc1ccc(F)cc1S(=O)(=O)Nc1ccc2c(c1)OCCO2,?,-15%,0%,5%
Cc1ccc(NC(=O)NCCCN2CCOCC2)cc1,7%,-6%,-9%,-1%
SMILES,Pf growth 96h,Pf growth 48h,AMA1-RON2 inh,SARS PLpro yeast
COc1ccccc1NC(=O)Nc1nnc([C@H]2C[C@H](O)[C@@H](CO)O2)s1,.,.,-1%,.
CN1CCN(c2ccc(Cl)cc2NC(=O)c2cccc(S(=O)(=O)N(C)C)c2)CC1,.,?,-2%,-4%
Cc1cc(N)c2cc(NC(=O)Nc3ccc4nc(C)cc(N)c4c3)ccc2n1,?,1.2µM*,.,.
O=C(N/N=C/c1cc(O)ccc1Br)c1cccnc1,6%,13µM*,-2%,15%
COc1ccccc1C(=O)Nc1ccnn1C1CCN(C2CCSCC2)CC1,-18%,4%,2%,8%
CN(C)CCCn1c(NCc2ccc3c(c2)OCO3)nc2ccccc21,-79%,.,-21%,-5%
COC(=O)c1[nH]c2ccc(C)cc2c1NC(=O)CN1CCCC(C)(C)C1,12µM*,?,-11%,-5%
Nc1ccc2c(c1)OCCOCCOCCOCCOCCO2,5.9µM*,188%,29%,-2%
C=CC[C@@H]1C=C[C@H](O/N=C/[C@@H](NS(=O)(=O)c2ccc(C)cc2)[C@H](C)/C=C/CC(=O)OC)[C@@H](CO)O1,-27%,10%,.,-10%
CCCCCCSc1ccc(-c2nc3ccc(Cl)cn3c2NC2CCCCC2)cc1,.,.,10%,-1%
Cc1cc(Cl)c2oc(C(=O)NCCC3CCCCO3)c(C)c2c1 (configuration not stated),-20%,59%,4%,-8%
CSc1nc(N)c2c3c(sc2n1)COC(C(C)C)C3 (configuration not stated),5.2µM*,.,3%,4%
Cn1nc(C(=O)NCc2cccc(F)c2)cc1C(=O)NCc1cccc(F)c1,-18%,?,-2%,0%
Cc1ccccc1OCC(=O)Nc1cc(S(=O)(=O)N2CCOCC2)ccc1N1CCCC1,7.4µM*,10µM*,-9%,2%
COc1cccc(CNC(=O)C23CN(Cc4ccccc4)CC2C(c2ccc([N+](=O)[O-])cc2)=NO3)c1 (configuration not stated),15µM*,?,-23%,-11%
COc1cccc(N/C(SCc2cccc([N+](=O)[O-])c2)=C(/C#N)C(=O)NCc2cccs2)c1,?,10µM*,-3%,4%
COc1ccc(-c2noc(CCC(=O)NCc3ccco3)n2)cc1,26%,24%,-3%,0%
CCCCC(=O)NC(c1ccc(Cl)cc1Cl)c1ccc2cccnc2c1O (configuration not stated),15%,1.9µM*,109%,?
O=C(Cc1ccc(F)cc1)N1CCC(CC2CC(c3cccc(Br)c3)=NO2)(C(=O)NCC2CCCCC2)CC1 (configuration not stated),1.2µM*,?,-2%,0%
CN1CCC(OC(=O)COc2ccc(F)cc2)CC1,?,2%,10%,2%
O=C(NC1CCCC1)c1cc(S(=O)(=O)N2CCOCC2)c(Cl)cc1Cl,4.7µM*,-30%,-16%,0%
CCc1cccc2c(C(=O)COC(=O)/C=C/c3ccccc3OC)c[nH]c12,13µM*,?,-11%,18%
CN1CCN(C(=O)c2ccc3c(c2)N(Cc2cccc(Cl)c2)C(=O)c2ccccc2S3(=O)=O)CC1,12µM*,?,7%,5%
